Experiment in all cases: log2 fold change, soluble protein after heating vs DMSO (PISA); higher = thermal stabilisation; K562 cells, 10 uM, 30 min; active = over 0.2 and 3.5 SD of the protein, either way, in both replicates (recomputed)
Compound in test [1]: Cc1ccc(NC(=O)c2ccc(CN3CC[C@H](N(C)C)C3)c(C(F)(F)F)c2)cc1Nc1nccc(-c2cncnc2)n1 [bafetinib]
In a few lines: (§1)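 Thermal stability values are relative to control samples and come from duplicates. They are expressed as log2 fold changes. For measurement, K562 cells (2×10^6 cells/mL) received 10 μM compound for 30 min, and aliquots were heated for 3 min over 48°C-58°C, pooled, and extracted at 4°C in PBS with 0.5% NP-40. Soluble protein, the supernatant after 21,000xg for 90 min, was quantified by TMTpro 16plex LC-MS/MS with equalised channel sums.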

Compound in test [2]: Cc1cccc(CC(=O)N2CCc3c2ccc(-c2cn(C)c4ncnc(N)c24)c3F)n1
In a few lines:
as §1

Compound in test [3]: Cc1cn(-c2cc(NC(=O)c3ccc(C)c(Nc4nccc(-c5cccnc5)n4)c3)cc(C(F)(F)F)c2)cn1 [nilotinib]
In a few lines: as §1

Compound in test [4]: Cc1nc(Nc2n[nH]c3c2CN(C(=O)N[C@H](CN(C)C)c2ccccc2)C3(C)C)c2sccc2n1
The gist of the method: as §1

Compound in test [5]: Cc1nc(Nc2ncc(C(=O)Nc3c(C)cccc3Cl)s2)cc(N2CCN(CCO)CC2)n1 [dasatinib]
In a few lines: as §1

Compound in test [6]: Cc1ncc(-c2ccnc(Nc3ccc(S(C)(=O)=O)cc3)n2)n1C(C)C
The gist of the method:
as §1

Compound in test [7]: Cn1cc(-c2ccc3c(c2)CCN3C(=O)Cc2cccc(C(F)(F)F)c2)c2c(N)ncnc21
The gist of the method: as §1

Compound in test [8]: Cn1cc(-c2ccc3nnc(C(F)(F)c4ccc5ncccc5c4)n3n2)cn1
In a few lines:
as §1

Compound in test [9]: Cn1cncc1[C@@](N)(c1ccc(Cl)cc1)c1ccc2c(c1)c(-c1cccc(Cl)c1)cc(=O)n2C [tipifarnib]
The gist of the method: as §1

Compound in test [10]: FC(F)(F)c1ccc(/C=C/c2nc(COc3ccc(CCCCn4ccnn4)cc3)co2)cc1 [mubritinib]
In a few lines:
as §1

Targets with a hit are over-represented here; the source holds about 7,900 in all. About 0.6% of all pairs of compound and target were hits. Unmarked numbers belong to inactive results.

Chain of UniProt P85037 (P85037 whole entry, looked up): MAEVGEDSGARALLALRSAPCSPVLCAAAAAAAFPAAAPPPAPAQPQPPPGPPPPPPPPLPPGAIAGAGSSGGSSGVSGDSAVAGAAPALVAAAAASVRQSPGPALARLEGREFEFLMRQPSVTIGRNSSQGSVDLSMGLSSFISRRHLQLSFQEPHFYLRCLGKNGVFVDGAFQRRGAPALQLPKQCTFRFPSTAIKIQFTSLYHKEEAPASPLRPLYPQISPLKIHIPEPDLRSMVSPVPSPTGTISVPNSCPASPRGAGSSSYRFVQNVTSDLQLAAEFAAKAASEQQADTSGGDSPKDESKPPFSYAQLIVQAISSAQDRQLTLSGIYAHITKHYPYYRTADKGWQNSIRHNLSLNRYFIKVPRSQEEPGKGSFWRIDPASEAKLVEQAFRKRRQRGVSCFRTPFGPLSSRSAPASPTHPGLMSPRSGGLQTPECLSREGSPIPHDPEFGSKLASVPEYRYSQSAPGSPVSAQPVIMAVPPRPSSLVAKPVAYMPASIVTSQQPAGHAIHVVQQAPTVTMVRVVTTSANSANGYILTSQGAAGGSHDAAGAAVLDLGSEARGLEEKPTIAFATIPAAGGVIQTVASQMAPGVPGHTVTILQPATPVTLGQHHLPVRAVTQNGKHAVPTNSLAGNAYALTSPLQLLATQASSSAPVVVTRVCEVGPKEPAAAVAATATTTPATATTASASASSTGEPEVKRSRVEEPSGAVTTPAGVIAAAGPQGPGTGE
Chain of UniProt Q92538 (Q92538 whole entry, looked up): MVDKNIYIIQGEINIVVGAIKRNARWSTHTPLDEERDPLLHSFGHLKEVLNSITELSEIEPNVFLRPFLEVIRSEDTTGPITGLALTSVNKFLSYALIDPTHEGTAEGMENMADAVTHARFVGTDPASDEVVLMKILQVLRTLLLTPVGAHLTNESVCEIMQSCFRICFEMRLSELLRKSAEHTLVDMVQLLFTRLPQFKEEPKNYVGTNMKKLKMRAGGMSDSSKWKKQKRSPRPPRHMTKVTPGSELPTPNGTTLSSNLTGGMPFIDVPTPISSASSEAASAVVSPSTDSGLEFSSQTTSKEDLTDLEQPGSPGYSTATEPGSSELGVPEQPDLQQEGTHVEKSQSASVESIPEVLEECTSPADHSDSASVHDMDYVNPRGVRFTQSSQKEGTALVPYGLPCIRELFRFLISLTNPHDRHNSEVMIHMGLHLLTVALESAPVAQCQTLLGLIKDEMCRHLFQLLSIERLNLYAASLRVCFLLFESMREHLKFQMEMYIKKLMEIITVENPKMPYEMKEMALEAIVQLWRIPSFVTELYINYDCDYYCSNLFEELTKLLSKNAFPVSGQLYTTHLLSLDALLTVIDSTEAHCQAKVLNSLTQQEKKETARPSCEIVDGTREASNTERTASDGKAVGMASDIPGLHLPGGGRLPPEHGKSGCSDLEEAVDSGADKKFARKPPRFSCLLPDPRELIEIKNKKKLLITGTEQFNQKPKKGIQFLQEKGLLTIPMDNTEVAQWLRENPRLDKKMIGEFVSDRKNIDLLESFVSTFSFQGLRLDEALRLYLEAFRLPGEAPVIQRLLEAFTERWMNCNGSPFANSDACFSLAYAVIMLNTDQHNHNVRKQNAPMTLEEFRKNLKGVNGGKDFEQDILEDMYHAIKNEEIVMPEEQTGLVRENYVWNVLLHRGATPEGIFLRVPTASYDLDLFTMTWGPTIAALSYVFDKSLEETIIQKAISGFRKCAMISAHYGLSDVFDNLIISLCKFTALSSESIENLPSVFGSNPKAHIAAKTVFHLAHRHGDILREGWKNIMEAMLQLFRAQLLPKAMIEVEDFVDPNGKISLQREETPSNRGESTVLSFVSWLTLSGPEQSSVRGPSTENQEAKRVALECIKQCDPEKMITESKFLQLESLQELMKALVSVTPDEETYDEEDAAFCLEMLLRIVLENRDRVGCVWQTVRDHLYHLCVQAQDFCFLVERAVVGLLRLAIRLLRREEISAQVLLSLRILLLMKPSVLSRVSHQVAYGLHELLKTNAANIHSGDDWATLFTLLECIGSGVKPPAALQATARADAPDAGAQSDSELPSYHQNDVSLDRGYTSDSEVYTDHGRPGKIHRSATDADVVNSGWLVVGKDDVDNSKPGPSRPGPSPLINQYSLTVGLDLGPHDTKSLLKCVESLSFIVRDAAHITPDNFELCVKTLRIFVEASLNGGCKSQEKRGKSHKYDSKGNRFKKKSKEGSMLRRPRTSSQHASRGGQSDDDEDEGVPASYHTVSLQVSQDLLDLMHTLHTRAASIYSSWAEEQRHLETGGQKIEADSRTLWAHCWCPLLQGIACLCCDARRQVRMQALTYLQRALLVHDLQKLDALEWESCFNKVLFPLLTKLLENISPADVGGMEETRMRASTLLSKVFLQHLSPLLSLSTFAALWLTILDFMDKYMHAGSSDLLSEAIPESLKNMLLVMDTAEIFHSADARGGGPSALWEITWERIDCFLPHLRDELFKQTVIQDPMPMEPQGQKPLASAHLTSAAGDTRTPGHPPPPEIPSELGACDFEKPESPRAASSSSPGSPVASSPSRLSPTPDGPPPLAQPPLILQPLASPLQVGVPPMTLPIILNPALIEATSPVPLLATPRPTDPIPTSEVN
Chain of UniProt P37268 (P37268 whole entry, looked up): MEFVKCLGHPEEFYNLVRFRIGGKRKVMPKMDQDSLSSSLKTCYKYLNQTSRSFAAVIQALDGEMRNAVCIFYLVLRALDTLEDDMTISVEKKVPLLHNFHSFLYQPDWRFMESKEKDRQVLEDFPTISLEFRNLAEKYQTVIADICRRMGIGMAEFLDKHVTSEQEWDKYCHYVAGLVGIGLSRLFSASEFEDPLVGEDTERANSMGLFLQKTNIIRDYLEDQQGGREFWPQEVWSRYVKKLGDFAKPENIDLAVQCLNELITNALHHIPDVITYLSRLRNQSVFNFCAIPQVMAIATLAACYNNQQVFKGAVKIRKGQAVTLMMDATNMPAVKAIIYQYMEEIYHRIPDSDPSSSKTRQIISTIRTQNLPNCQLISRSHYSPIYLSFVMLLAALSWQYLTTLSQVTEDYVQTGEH
Chain of UniProt Q14527 (Q14527 whole entry, looked up): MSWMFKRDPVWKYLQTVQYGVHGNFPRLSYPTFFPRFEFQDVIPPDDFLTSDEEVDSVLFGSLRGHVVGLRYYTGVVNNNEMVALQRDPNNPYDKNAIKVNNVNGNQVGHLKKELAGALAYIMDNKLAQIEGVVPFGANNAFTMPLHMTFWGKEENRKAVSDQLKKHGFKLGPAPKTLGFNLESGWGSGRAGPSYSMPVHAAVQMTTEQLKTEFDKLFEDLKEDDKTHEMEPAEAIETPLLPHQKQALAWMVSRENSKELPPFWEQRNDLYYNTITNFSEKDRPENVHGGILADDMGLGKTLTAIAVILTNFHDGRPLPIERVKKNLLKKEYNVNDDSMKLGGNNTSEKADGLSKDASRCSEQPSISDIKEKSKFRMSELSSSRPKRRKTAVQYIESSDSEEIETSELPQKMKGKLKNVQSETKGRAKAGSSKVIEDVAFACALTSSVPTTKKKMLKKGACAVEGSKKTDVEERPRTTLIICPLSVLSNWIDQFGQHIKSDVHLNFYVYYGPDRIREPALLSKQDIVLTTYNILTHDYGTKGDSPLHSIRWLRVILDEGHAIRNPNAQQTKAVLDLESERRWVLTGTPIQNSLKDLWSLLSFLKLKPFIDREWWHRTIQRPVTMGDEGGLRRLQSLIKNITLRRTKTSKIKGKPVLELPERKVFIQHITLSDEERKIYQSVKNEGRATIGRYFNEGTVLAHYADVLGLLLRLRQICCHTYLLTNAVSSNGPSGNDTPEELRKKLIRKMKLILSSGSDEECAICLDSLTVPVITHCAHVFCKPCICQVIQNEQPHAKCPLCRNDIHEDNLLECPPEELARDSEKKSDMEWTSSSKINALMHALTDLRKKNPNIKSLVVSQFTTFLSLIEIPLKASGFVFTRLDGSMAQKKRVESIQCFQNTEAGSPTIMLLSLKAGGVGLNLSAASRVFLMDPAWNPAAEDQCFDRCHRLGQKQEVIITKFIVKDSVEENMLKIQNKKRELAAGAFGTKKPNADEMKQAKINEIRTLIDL
Chain of UniProt P08236 (P08236 whole entry, looked up): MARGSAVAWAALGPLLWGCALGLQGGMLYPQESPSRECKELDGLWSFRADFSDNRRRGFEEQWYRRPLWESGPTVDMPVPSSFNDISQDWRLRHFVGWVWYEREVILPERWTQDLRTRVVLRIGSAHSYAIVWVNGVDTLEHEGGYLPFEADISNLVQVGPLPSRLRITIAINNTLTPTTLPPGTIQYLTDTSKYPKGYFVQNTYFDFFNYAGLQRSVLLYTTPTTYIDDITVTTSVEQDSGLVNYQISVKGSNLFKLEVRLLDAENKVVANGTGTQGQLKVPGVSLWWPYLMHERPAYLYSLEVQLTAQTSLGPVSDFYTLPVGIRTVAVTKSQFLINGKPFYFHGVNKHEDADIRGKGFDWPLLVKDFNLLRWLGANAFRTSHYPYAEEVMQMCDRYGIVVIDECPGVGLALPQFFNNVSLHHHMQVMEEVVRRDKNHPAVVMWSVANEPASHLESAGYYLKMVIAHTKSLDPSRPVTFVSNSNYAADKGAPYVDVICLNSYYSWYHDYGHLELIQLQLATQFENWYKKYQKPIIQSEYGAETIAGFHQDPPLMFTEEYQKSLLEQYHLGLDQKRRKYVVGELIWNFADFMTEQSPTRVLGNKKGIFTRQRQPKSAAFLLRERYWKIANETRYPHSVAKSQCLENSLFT
Chain of UniProt Q8N9F7 (Q8N9F7 whole entry, looked up): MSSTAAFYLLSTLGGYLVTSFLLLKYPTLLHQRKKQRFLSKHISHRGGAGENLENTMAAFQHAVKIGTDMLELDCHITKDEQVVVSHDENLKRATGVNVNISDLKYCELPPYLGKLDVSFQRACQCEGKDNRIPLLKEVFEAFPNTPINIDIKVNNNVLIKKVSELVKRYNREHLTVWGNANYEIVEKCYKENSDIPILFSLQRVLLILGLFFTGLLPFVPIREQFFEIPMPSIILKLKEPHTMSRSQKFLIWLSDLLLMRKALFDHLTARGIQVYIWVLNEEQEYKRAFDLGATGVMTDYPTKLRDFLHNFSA

Consider GSTP1 (UniProt P09211), for which the log2 fold change is -0.061 in [1]; -0.021 in [2]; -0.018 in test [3]; -0.017 in test [4]; -0.014 in [5]; 0.007 in test [6]. The log2 fold change in test [7] was 0.032; in test [8], 0.038; in [9], -0.007; in [10], 0.038.
As for GTF3C4 (UniProt Q9UKN8), the log2 fold change in test [1] was -0.065; in [2] it was 0.019; in test [3], -0.034; in test [4] it was -0.069; in test [5] it was -0.024; in test [6] it was 0.036. The log2 fold change was -0.017 in [7], -0.007 in [8], 0.014 in test [9] and 0.01 in [10].
For HAUS4 (UniProt Q9H6D7), the log2 fold change in test [1] is -0.069; in [2], 0.023; in test [3], 0.08; in test [4], 0.086; in test [5], 0.178; in test [6], 0.567. The log2 fold change in test [7] is -0.045; in [8], -0.051; in test [9], -0.115; in test [10] it was -0.547.
FDFT1 (UniProt P37268): the log2 fold change in test [1] was 0.01; in test [2], 0.016; in test [3], 0.12; in test [4] it was 0.071; in [5], 0.023; in test [6], -0.019. Further, the log2 fold change in [7] is 0.111; in test [8] it was -0.047; in [9] it was 0.089; in [10], 0.022.
Take GLUL (UniProt P15104): the log2 fold change was -0.027 in [1]; -0.038 in test [2]; -0.061 in test [3]; 0.062 in [4]; 0.015 in [5]; -0.148 in [6]. Further, the log2 fold change in test [7] was -0.035; in test [8] it was -0.085; in test [9], 0.011; in [10], -0.112.
GDPD1 (UniProt Q8N9F7): the log2 fold change is 0.088 in [1]; -0.141 in test [2]; 0.1 in [3]; 0.104 in test [4]; 0.023 in test [5]; -0.045 in [6]. Also, the log2 fold change in test [7] was 0.046; in test [8], -0.031; in test [9] it was 0.106; in test [10], 0.096.
On to HAX1 (UniProt O00165), for which the log2 fold change in [1] was -0.103; in test [2], 0.029; in test [3], -0.113; in test [4], -0.174; in test [5], -0.044; in test [6], 0.069. In addition, the log2 fold change in test [7] is -0.028; in [8], -0.068; in test [9], -0.112; in [10], 0.001.
Turning to HLTF (UniProt Q14527), the log2 fold change is -0.003 in test [1]; 0.017 in test [2]; 0.099 in [3]; -0.193 in [4]; -0.035 in test [5]; 0.015 in test [6]. Besides, the log2 fold change in test [7] was -0.035; in [8], -0.01; in test [9], 0.007; in test [10] it was 0.051.
Consider FOXK1 (UniProt P85037), for which the log2 fold change in test [1] is 0.03; in test [2], 0.052; in test [3], 0.487; in [4], -0.816; in test [5] it was 0.128; in test [6] it was -1.19 (active). For the same target, the log2 fold change in test [7] was 0.312; in [8] it was 0.184; in [9], 0.008; in test [10] it was 0.03.
Turning to GPAT4 (UniProt Q86UL3), the log2 fold change was -0.138 in test [1]; -0.028 in test [2]; -0.047 in test [3]; 0.049 in test [4]; -0.024 in [5]; -0.009 in test [6]. The log2 fold change in [7] is 0.093; in test [8], -0.018; in [9] it was -0.069; in test [10] it was -0.008.
On to GUSB (UniProt P08236), for which the log2 fold change in test [1] is 0.016; in test [2] it was -0.013; in test [3], 0.218; in test [4], -0.115; in test [5], 0.053; in test [6], 0.117. Also, the log2 fold change in test [7] is -0.059; in test [8], -0.007; in test [9], 0.16; in test [10], -0.136.
For the target GGT7 (UniProt Q9UJ14), the log2 fold change in test [1] is -0.081; in test [2] it was -0.038; in test [3] it was 0.026; in test [4] it was 0.015; in test [5], -0.02; in test [6], -0.03. Also, the log2 fold change in [7] was 0.063; in test [8], 0.018; in test [9], 0.001; in test [10], 0.021.
For the target GBF1 (UniProt Q92538), the log2 fold change in test [1] is 0.014; in test [2] it was 0.081; in test [3] it was -0.117; in test [4], -0.109; in test [5], -0.113; in test [6], -0.001. Besides, the log2 fold change is -0.079 in test [7], -0.049 in test [8], -0.15 in test [9] and 0.093 in test [10].
Take FUCA2 (UniProt Q9BTY2): the log2 fold change is -0.809 (active) in test [1]; -0.022 in test [2]; 0.032 in test [3]; 0.001 in test [4]; 0.022 in test [5]; -0.009 in test [6]. Moreover, the log2 fold change in test [7] was 0.012; in test [8], -0.019; in [9], 0.077; in [10], 0.013.
Take FBXO7 (UniProt Q9Y3I1): the log2 fold change in test [1] is -0.026; in [2] it was -0.006; in [3], 0.003; in test [4], 0.059; in test [5], -0.102; in test [6] it was 0. The log2 fold change in [7] was 0.065; in [8], -0.002; in test [9], 0.072; in test [10] it was 0.07.

(Values after the supplement of paper PMC10849652.)
